# Compound activity: PubChem, National Center for Advancing Translational Sciences (NCATS)
# Compounds with a hit are over-represented: about 1.4% of the library has one in this group of screens.
# N370S GC – qHTS Assay for Inhibitors and Activators of N370S glucocerebrosidase as a Potential Chaperone Treatment of Gaucher Disease | N370S GC spleen homogenate, 4MU-glucoside fluorescence | Potency, µM (top dose mostly 59.4 µM), for the others: at the highest dose activity change, negative = inhibition, most hits filed as inhibitors | 0.092% of 330,000 active;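 further: potency means the concentration at half of the fitted maximal effect; 0% = full enzyme activity and -100% = no enzyme basal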
# Nrf2 activator – qHTS of Nrf2 Activators; AREc32 ARE-luciferase reporter (MCF7-derived line), luminescence, 24 h; Potency, µM (titrated, usually from 46.1 µM), inactives show top-dose activation, most hits filed as activators; 0.31% of 410,000 active; further: potency means the concentration at half of the fitted maximal effect; % of control where 0% means no effect; nearly all actives have a fitted effect of over 65% in size
#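 Luminescent ARE reporter assay in AREc32_Fluc cells: overnight plating at 37 deg C, 24 hr compound incubation, Steady-Glo added, 30 min RT before reading.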
# a7 integrin act – qHTS for Activators of Integrin-Mediated Alleviation for Muscular Dystrophy; alpha7betagal myoblasts, beta-gal FDG fluorescence, 48 h; Potency, µM (highest dose often 38.3 µM), without a hit: at the highest dose activation, usual class: activators; 0.064% of 350,000 active;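 further: potency means the concentration at half of the fitted maximal effect; 100% = response of the positive control SU9516; nearly all actives have a fitted effect of over 60% in size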
#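 Alpha7betagal+/- myoblasts (passage 13) were plated 16-24 hr, then exposed to compounds (1:260 dilution of DMSO stock) for 48 hours at 37C. After MPER lysis, β-galactosidase reporter activity was read as FDG fluorescence (ex 480/em 540) after 30 minutes.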
# BRCA1 expr up – qHTS Assay to Identify Small Molecule Activators of BRCA1 Expression; MCF7-BRCA1-FFLuc reporter, luminescence, 48 h; response scale: scaled: vehicle 0%, 10 µM genistein 100%; Potency, µM (top dose mostly 46.1 µM), inactives show top-dose activation, most hits filed as activators; 1.1% of 380,000 active; AID 624202, 2012; further: potency means the concentration at half of the fitted maximal effect; nearly all actives have a fitted effect of over 80% in size
#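 MCF7-BRCA1-FFLuc cells, 2000/well in phenol-red-free MEM, attached 2 h then treated 48 h at 37 C. Luciferase luminescence read 15 min after reagent; normalized to genistein maximum activation (10microM) and DMSO, concentration-response fitted.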
# IL-2 act – qHTS of IL-2 Activators; activation, % (series mostly up to about 46 µM); IL-2 activation reporter assay, cell-based qHTS; stimulated with anti-CD3/CD4/CD28 beads; in transgenic mouse T cells; 0.065% of 360,000 active; in the data active means activation above about 50%; inconclusive means mostly about 30% to 49%; further: 0% is about no effect
#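 Quantitative HTS in unstimulated transgenic mouse T cells, with memory T cells as non-tolerant control and PMA/ionomycin as tolerance-bypass control. Compound pretreatment lasted 60 minutes before 18 h bead stimulation; EGFP/DsRed fluorescence read.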
# BCR signal inh – qHTS Assay to Find Inhibitors of Chronic Active B-Cell Receptor Signaling. ABC-DLBCL IkBa-CBG/CBR reporter, luminescence ratio, 4 h. Potency, µM (doses to about 46.1 µM), for the others: at the highest dose activity change, negative = inhibition, most hits filed as inhibitors. 0.05% of 340,000 active. AID 493014, 2011; active means well fitted inhibition curve with a large enough effect in the signal ratio, with a control signal flat, not every such curve was filed as active; inconclusive means small, poorly fitted or top-dose-only effect, or effect the other way, or a change in a side signal; the % refers to the signal ratio;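 further: potency means the concentration at half of the fitted maximal effect; plate controls were basal doxycycline-induced cells for no effect and cells given 10 µM MG132 for full effect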
#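 Doxycycline induced both beetle luciferases in TMD8 lymphoma cells; IKK-driven degradation limits the IkappaBalpha-fused green signal, while red luminescence normalises for cell number and nonspecific effects. Compounds tested up to 46 uM, 4 hrs.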
# * hit, by the source's call; ? = inconclusive; . = not tested or not shown; [ ] = dose if it differs, or a comment. Unless noted, the call rests on the fitted dose curve; in most records, active means well fitted curve in the direction sought with a large enough effect; inconclusive means small, poorly fitted or top-dose-only effect, or another doubt; inactive means no such curve, though single readings can be large; an effect the other way counts as inactive or inconclusive.
SMILES,N370S GC,Nrf2 activator,a7 integrin act,BRCA1 expr up,IL-2 act,BCR signal inh
COCc1ccc(C(=O)N(C)CC2CCCN(CCc3ccc(OC)cc3)C2)o1 (centres undefined),-3%,1%,?,13µM*,-1,0%
O=C(COc1ccc(F)cc1Cl)N(Cc1nnc(-c2ccccc2Cl)o1)C1CC1,.,2%,12%,-3%,-1,.
C#CCOCCOCCOCCNc1nc(N2CCN(C(=O)CCCCCCCCCCNC(=O)[C@H](CCCCN)n3cc(C)nn3)CC2)nc(N2CCN(C(=O)CCCCCCCCCCNC(=O)[C@@H]([C@H](C)O)n3cc(C)nn3)CC2)n1,?,-2%,-20%,-52%,0,?
CC(=O)NC(c1ccc(C)cc1)c1cc([N+](=O)[O-])c2cccnc2c1O (centres undefined),-25%,0%,-15%,-106%,1,-12%
CCC(C)(C)C(=O)Nc1nnc(CCc2ccccc2)s1,-4%,8%,22%,8.9µM*,-3,7%
Cc1ccc(SCc2nc(-c3ccccc3)no2)cc1,6%,4%,6%,79%,1,?
COc1ccc(OCc2cc(C(=O)NC(C)Cc3cnccn3)no2)c(Cl)c1 (centres undefined),-15%,0%,30%,11µM*,-3,-9%
CN(C)c1ccc(/C=C/C=C2/C=Cc3ccccc32)cc1,.,.,.,104%,.,.
O=C(Cc1ccc([N+](=O)[O-])cc1)NCC1CCCO1 (centres undefined),19%,0%,11%,9%,-3,5%
C(=N\NCc1ccccc1)/c1ccc2nccnc2c1,4%,3%,-7%,4.5µM*,1,?
Cc1ccc(NC(=O)c2nnn(-c3cc(C)cc(C)c3)c2N)cc1,-4%,4%,27%,113%,1,?
COc1ccc(C2=Nn3c(nnc3-c3cccc(OC)c3)SC2)cc1,5%,.,.,.,.,.
O=C(NN(c1ccccc1)c1ccccc1)c1ccc([N+](=O)[O-])o1,8%,?,-41%,-59%,0,?
COc1ccc(Cc2nc3ccc(C(=O)NCC(C)(C)OC)cc3o2)cc1,0%,5%,16%,10µM*,1,-2%
CCOc1ccc(N(CC(=O)NCCc2ccc(Cl)cc2)S(=O)(=O)c2c(C)[nH]c(=O)[nH]c2=O)cc1,10µM*,-1%,-2%,22%,-1,17%
CCOc1ccc(CNC(=O)c2cnc3c(C)cccn3c2=O)cc1,.,0%,.,.,.,1%
Cc1ccc(NC(=O)CCOc2ccccc2)cc1,-6%,0%,0%,7.1µM*,7,?
Cc1ccc(-c2ccc(/C=N/NC(N)=S)o2)cc1,2%,16%,-8%,25%,-6,22µM*
CNc1nc(-c2ccc3c(c2)CCN3C(=O)c2ccc(F)cc2)cs1,9%,10%,0%,36%,0,?
O=C(CSc1nnc(C2CC2)n1C1CC1)c1ccc(Br)s1,.,9%,17%,60%,1,-1%
COc1cccc(-c2ccc3ncnc(NC4CCNCC4)c3c2)c1,0%,.,.,.,.,.
CCNc1oc(-c2cccc3ccccc23)nc1C#N,26%,3%,2%,71%,-1,.
CC1(C)Cc2c(cnn2-c2cccc(F)c2)C(NC(=O)CCc2cnccn2)C1 (centres undefined),4%,0%,3.2µM*,3%,0,4%
CCCOC(=O)c1ccc(NC(=O)CSC2=Nc3ccccc3C3CC=NN23)cc1 (centres undefined),14%,3%,0%,23%,1,?
O=S(=O)(c1cccc(Br)c1)N1CCN(c2nc(-c3cccs3)nc3ccccc23)CC1,.,.,.,17%,.,.
SMILES,N370S GC,Nrf2 activator,a7 integrin act,BRCA1 expr up,IL-2 act,BCR signal inh
CCN(CC)c1ccc(-c2nnc(SCC(=O)NCc3ccco3)n2CC)cc1,.,.,.,3%,.,.
CC(=O)Nc1sc(C)c(C)c1C(=O)OCC(=O)N(CC(C)C)c1c(N)n(Cc2ccccc2)c(=O)[nH]c1=O,6%,1%,11%,-29%,-5,5%
COc1cc(C)ccc1OCc1cc(C(=O)NCc2ccncc2)no1,-12%,6%,2%,7.9µM*,-1,0%
CC(=O)Nc1cccc(NC(=O)c2ccc([N+](=O)[O-])cc2Cl)c1,2%,0%,-12%,0%,-5,?
CCS(=O)(=O)c1ccc(O)c(NC(=O)CCCC(=O)O)c1,-9%,-1%,22%,2%,-1,4%
O=C(CSc1nnc(CNC(=O)c2c(F)cccc2F)o1)NCc1ccc2c(c1)OCO2,.,0%,-5%,4%,-1,.
COc1ccc(CCN2CCC(CNC(=O)c3cnn(-c4ccc(C)cc4)c3C3CCN(C(=O)OC(C)(C)C)CC3)CC2)cc1,.,2%,.,.,.,.
COC(=O)c1ccsc1NC(=O)CSc1nnnn1Cc1ccccc1,-3%,7.9µM*,-4%,-78%,0,?
Cc1cc(C)c(C#N)c(SCC(=O)c2cccs2)n1,4%,?,15%,11%,-2,?
CCN(CC)C(=S)SCC(=O)c1ccc(F)cc1,4%,4%,-50%,3.2µM*,0,?
Cn1c(N)c(N=Cc2ccccc2)c(=O)n(C)c1=O,.,2%,10%,-23%,2,.
COc1cc(C)ccc1OCc1cc(C(=O)NC(C)Cn2cncn2)no1 (centres undefined),-22%,5%,-11%,5µM*,1,7%
Cc1ccc2oc(-c3ccco3)cc(=O)c2c1,11%,?,-3%,3.5µM*,-2,0%
Cc1cccc(COc2ncnc3nc[nH]c23)c1,3%,6%,-17%,10µM*,-4,0%
COc1ccc(C(=O)N2c3ccccc3C(=O)OC2c2ccc3c(c2)OCO3)cc1 (centres undefined),0%,0%,4%,11µM*,-2,?
O=C(NNC(=O)c1cccc2ccccc12)c1ccc(Cl)cc1Cl,.,0%,31%,13µM*,0,.
C(=N\NCc1ccccc1)/c1ccc2ncccc2c1,-7%,0%,?,33%,2,-19%
O=C(C1=C[C@@H](c2ccc(Br)cc2)C[C@@H](OCc2ccc(CO)cc2)O1)N1CCN(Cc2ccccc2)CC1,14µM*,-3%,-44%,-24%,-3,-2%
CC(=O)c1cccc(NC(=S)NC(=O)c2ccc(Br)cc2)c1,-5%,3%,-39%,?,-4,12%
COc1ccc(C(=O)c2c[nH]c3ccccc23)cc1,19%,3%,12%,3.5µM*,0,.
CCCCCNC(=O)C1C(=O)Nc2ccccc2C(=O)N1c1c(C)cccc1C (centres undefined),.,.,.,.,1,.
CN1/C(=C\C=C(/C#N)C(=O)Nc2ccc(Cl)cc2)C(C)(C)c2ccccc21,6%,0%,-2%,-2%,1,5%
O=C(Cc1cccc(F)c1)NO,.,.,.,-14%,.,.
CC(=O)Nc1cccc(-c2csc(C(C)(O)c3cccc(F)c3)n2)c1 (centres undefined),.,3%,.,-13%,0,.
